Screening results (PubChem)
rCAG RNA binder: r(CAG) repeat RNA binding. TO-PRO-1 dye displacement fluorescence. AID 651821. hit rate 1.3% among 370,000. inhibition, % at 3 µM;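 active = inhibition above the plate cutoff, the mean of all test compounds on that plate plus 3 SD, cut at about 35% in these data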;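 note: 0% = DMSO alone and 100% = 100 µM mitoxantrone as full dye displacement; higher means more dye released from RNA so lower well fluorescence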
DNMT1 block: DNMT1 (human) enzyme inhibition | P26358 | DNMT1 molecular beacon, Hinp1I cleavage, fluorescence | inhibition (reported as % activation of signal), % at 10 µM | hit rate 0.83% among 360,000; in the data active = inhibition above about 50%
LEDGF integ inh: blocks HIV-1 LEDGF/p75-dependent DNA integration. TR-FRET IN-LEDGF/p75 DNA integration, Eu/Cy5. inhibition, % at 3.7 µM. hit rate 0.64% among 370,000. AID 743269;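 active = inhibition above the screen-wide mean plus 3 SD, cut at about 13% in these data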;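 note: signal is the Cy5 over europium emission ratio at 671 and 618 nm; 0% = plate median of compound wells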
MBD2 DNA inh: MBD2-methylated oligo binding inhibition. Q9UBB5. inhibition, % at 4.4 µM. hit rate 0.31% among 370,000. TR-FRET, MBD2 binding to methylated oligonucleotide. AID 686964; in the data active = inhibition above about 13%
UHRF1 binding: blocks human UHRF1 binding to methylated DNA; Q96T88; UHRF1 binding to methylated oligo, TR-FRET; inhibition, % at 4.4 µM; hit rate 0.75% among 370,000; in the data active = inhibition above about 21%;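 note: UHRF1 SRA domain binding a hemimethylated CpG hairpin DNA probe; 0% = median of test compound wells and 100% = reference inhibitor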
Target sequence (Q96T88 whole entry, looked up, the tested form may be a part): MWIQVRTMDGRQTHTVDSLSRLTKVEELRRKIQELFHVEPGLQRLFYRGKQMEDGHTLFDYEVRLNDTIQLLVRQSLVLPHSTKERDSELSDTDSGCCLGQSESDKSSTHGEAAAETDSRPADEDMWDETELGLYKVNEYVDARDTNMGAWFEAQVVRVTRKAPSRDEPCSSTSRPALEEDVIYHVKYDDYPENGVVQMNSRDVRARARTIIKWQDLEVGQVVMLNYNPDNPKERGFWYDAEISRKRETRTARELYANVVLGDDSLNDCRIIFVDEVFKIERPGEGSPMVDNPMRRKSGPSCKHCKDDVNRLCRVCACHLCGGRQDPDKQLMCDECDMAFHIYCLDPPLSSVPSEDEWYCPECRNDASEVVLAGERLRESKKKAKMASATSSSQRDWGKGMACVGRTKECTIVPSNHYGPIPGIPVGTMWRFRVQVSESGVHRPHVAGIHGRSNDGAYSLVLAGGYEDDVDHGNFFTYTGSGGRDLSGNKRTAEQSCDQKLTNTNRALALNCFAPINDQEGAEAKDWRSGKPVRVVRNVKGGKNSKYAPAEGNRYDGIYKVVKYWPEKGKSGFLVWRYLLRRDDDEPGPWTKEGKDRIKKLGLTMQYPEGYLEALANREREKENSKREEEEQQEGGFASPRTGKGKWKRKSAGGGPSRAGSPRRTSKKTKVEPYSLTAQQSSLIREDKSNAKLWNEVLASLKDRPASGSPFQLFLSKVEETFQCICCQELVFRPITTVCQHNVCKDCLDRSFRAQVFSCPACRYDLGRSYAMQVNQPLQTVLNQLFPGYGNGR
PG9 Ab binder: small molecules binding HIV-1 gp120 antibody PG9; TR-FRET gp120-PG9 antibody binding; inhibition, % at 6.7 µM; hit rate 0.43% among 360,000; in the data active = inhibition above about 8.5%
PG9 binder conf: PG9 antibody binding, confirmed; shares compounds with PG9 Ab binder; TR-FRET PG9 antibody binding, biochemical; inhibition, % at 6.7 µM; hit rate 90% among 1,500; AID 651571; in the data active = inhibition above about 9%
PGV04 Ab binding: binds control antibody PGV04 in PG9 binder counter-screen; TR-FRET PGV04 antibody-gp120 binding, biochemical; hit rate 95% among 1,500; inhibition, % at 6.7 µM; shares compounds with PG9 Ab binder; in the data active = inhibition above about 9.5%
The depositor's hits bear a star; nt = no result given; ! = not active in a repeat. Only some compounds are listed: those with a hit (about 3.5% of all), similar ones and a draw of the others.

SMILES	rCAG RNA binder	DNMT1 block	LEDGF integ inh	MBD2 DNA inh	UHRF1 binding	PG9 Ab binder	PG9 binder conf	PGV04 Ab binding
O=C(C[C@H]1CC[C@@H](NC(=O)Nc2ccc3c(c2)OCO3)[C@@H](CO)O1)NCc1ccccc1	1	nt	2	-1	-2	14*	8	19*
N#C/C(=C\c1c(N2CCOCC2)nc2ccccn2c1=O)C(=O)NC1CCS(=O)(=O)C1 (stereo unspecified)	-3	-2	-1	-11	-1	0	nt	nt
COc1cccc(N2[C@@H](CC(C)=O)c3ccccc3S2(=O)=O)c1	-3	3	2	-4	-1	0	nt	nt
O=C(NC1CCCC1)C1C2C=CC3(CN(Cc4cccs4)C(=O)C13)O2 (stereo unspecified)	4	-2	0	2	1	29*	9	9
O=C(CCSc1nnc2ccc3ccccc3n12)Nc1ccc(F)cc1	3	3	-2	2	0	23*	7	21*
Cc1ccc(NC(=O)NCCCN2CCCC2=O)cc1Cl	-4	0	4	8	1	2	nt	nt
Cc1ccc(C(C)(C)C)cc1S(=O)(=O)Nc1nc2ccccc2nc1Cl	63*	0	7	-1	1	13*	21*	25*
CCc1ccc(NC(=O)CSc2nnc(-c3n[nH]c4ccccc34)n2-c2ccccc2)cc1	2	14	-2	4	1	9.8*	15*	24*
O=C(O)c1c2c(nc3ccccc13)/C(=C/c1ccc(OC(F)F)cc1)CCC2	15	-2	0	8	4	2	nt	nt
COC(=O)c1ccc(C2C(C(=O)c3cc4ccccc4o3)=C(O)C(=O)N2CCCN(C)C)cc1 (stereo unspecified)	2	1	0	-3	0	19*	20*	29*
COc1ccc(C(=O)CCC(=O)Nc2ccc(N3CCN(C)CC3)cc2)cc1OC	-1	0	2	0	0	-2	nt	nt
C[C@]12CC[C@H](O)CC1=CCC1C2CC[C@@]2(C)C1CC[C@@H]2NC(=O)[C@@H](N)Cc1cnc[nH]1 (stereo partly specified)	1	-8	1	-6	-4	0	nt	nt
COc1ccc(Br)c(Cn2c(C)c(C(=O)NCCC#N)sc2=O)c1	-1	2	-2	-2	1	-1	nt	nt
Cc1c(C(=O)NNC(=O)c2ccccc2O)oc2ccccc12	8	-1	-8	4	-2	-1	nt	nt
CC(OC(=O)/C=C/c1ccc2ccccc2n1)C(=O)NCc1ccccc1 (stereo unspecified)	-1	1	-1	-8	1	15*	11*	13*
O=C(OCc1cn(Cc2cccc(Cl)c2)nn1)N1CCCC1	2	nt	-2	0	4	nt	nt	nt
CC(C)c1csc(CN2CCC(C(=O)Nc3cccc(-c4ccco4)c3)CC2)n1	29	-29	6	-4	2	0	nt	nt
COc1cccc(C2C(C(=O)c3ccc(C)o3)=C(O)C(=O)N2c2cc(C)on2)c1 (stereo unspecified)	11	4	-1	3	0	8.7*	17*	22*
COC(=O)[C@@]12C[C@@H](CC(=O)N3CCC(c4ccccc4)CC3)C(=O)N(Cc3cccc4ccccc34)C1=CCC(C)(C)C2	10	nt	3	3	0	-1	nt	nt
N#Cc1ccc(-c2nc3ccc(Br)cn3c2Cc2ccccc2)cc1	8	11	-5	7	22*	10*	14*	23*
COC(=O)c1cc(Br)c(=O)n(-c2cccc(F)c2)c1	2	4	-2	-5	-1	11*	19*	23*
CCOC(=O)c1ccc(N[C@@H]2CCN3C(=O)c4ccccc4[C@@H]3C[C@H]2O)cc1	4	-4	4	-1	0	-1	nt	nt
O=C(Nc1nc2c(Cl)cccc2s1)c1ccc(Br)o1	6	-4	4	7	3	35*	39*	43*
CCOc1ccc(C(=O)Nc2ccc3c(c2)C(=O)NC3=O)cc1	1	39	-1	-4	-2	-1	nt	nt
CC(C)c1ccc(NC2=NCC(=O)N2Cc2cccs2)cc1	-8	-1	-5	-2	-2	0	nt	nt
CCn1cc(/C=C(\NC(=O)c2ccccc2F)C(=O)N2CCN(C)CC2)c2ccccc21	0	5	-1	0	-1	0	nt	nt
COC(=O)N1C[C@H](OC)[C@H]2C[C@@H]1c1ccccc1O2	1	nt	-3	1	1	0	nt	nt
